In PubChem BioAssay (Tox21):
Where “and” joins values, the source holds several entries; their conditions need not be identical. Identical values can stand only once. Records with an inconclusive call do not appear. Calls of active or inactive are those of the source. Unless noted, calls follow the shape of the dose curve; as a rule, active = well fitted curve in the direction sought with a large enough effect in the repeat runs; inconclusive = weak or mixed curves; inactive = no such curve, though single readings can be large; an effect the other way counts as inactive or inconclusive.

What was measured:
[1] = A CellTox Green Cytotoxicity Assay to monitor cytotoxicity in HEK293 cells - 32 hour (AID 1224881); also: nearly all actives have a fitted effect of over 40% in size; also: potency is read from the fitted curve at half-maximal effect
In short: (§1)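 Fluorescence intensity, read at 0, 8, 16, 24, 32 and 40 h of compound treatment, reflected dye binding to DNA of dead HEK293 cells; compounds (23 nL, DMSO) were added 5 h after plating cells with reagent.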

[2] = A CellTox Green Cytotoxicity Assay to monitor cytotoxicity in HepG2 cells - 0 hour (AID 1224882); also: nearly all actives have a fitted effect of over 35% in size; also: potency is read from the fitted curve at half-maximal effect
In short: (§2)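 Using 1536-well format, dye-containing HepG2 suspension was seeded, allowed 5 h at 37 C/5% CO2, dosed by pintool with compounds, positive and negative controls, and imaged for fluorescence across 40 h.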

[3] = qHTS RealTime-Glo MT Cell Viability Assay in HepG2 cells - 16 hour (AID 1224885); also: nearly all actives have a fitted effect of over 50% in size; also: potency is read from the fitted curve at half-maximal effect
In short: (§3)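 Tox21 10K library screened in qHTS format on HepG2 cells carrying RealTime-Glo reagents. Compounds were added after a 5 h preincubation, and the luminescent signal from continuous culture was measured repeatedly during 40 h treatment.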

[4] = qHTS RealTime-Glo MT Cell Viability Assay in HEK293 cells - 8 hour (AID 1224887); also: nearly all actives have a fitted effect of over 50% in size; also: potency is read from the fitted curve at half-maximal effect
In short: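 Viable HEK293 cells reduce a cell-permeant prosubstrate; the product diffuses out and is consumed by NanoLuc in the medium to give light. Compounds went in after a 5 h incubation and plates were read over the treatment course.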

[5] = A CellTox Green Cytotoxicity Assay to monitor cytotoxicity in HepG2 cells - 8 hour (AID 1224890); also: nearly all actives have a fitted effect of over 45% in size; also: potency is read from the fitted curve at half-maximal effect
In short: as §2

[6] = qHTS assay to identify small molecule antagonists of the estrogen receptor alpha (ER-alpha) signaling pathway using the BG1 cell line in the presence of 0.1 nM 17-beta-estradiol - cell viability counter screen (AID 1259241); also: nearly all actives have a fitted effect of over 40% in size; also: potency is read from the fitted curve at half-maximal effect
In short: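 Measures cytotoxicity alongside the ER-alpha antagonist readout: VM7Luc4E2 cells, charcoal-stripped serum, 0.1 nM 17beta-estradiol final, 22 hr compound incubation at 37C, CellTiter-Fluor fluorescence.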

[7] = target: Androgen receptor (Homo sapiens) (UniProt P10275); test: qHTS assay to identify small molecule antagonists of the androgen receptor (AR) signaling pathway using the MDA cell line in the presence of 0.5 nM R1881 (AID 1259243); also: nearly all actives have a fitted effect of over 50% in size; also: potency is read from the fitted curve at half-maximal effect
Androgen receptor (Homo sapiens), sequence (P10275 whole entry, looked up): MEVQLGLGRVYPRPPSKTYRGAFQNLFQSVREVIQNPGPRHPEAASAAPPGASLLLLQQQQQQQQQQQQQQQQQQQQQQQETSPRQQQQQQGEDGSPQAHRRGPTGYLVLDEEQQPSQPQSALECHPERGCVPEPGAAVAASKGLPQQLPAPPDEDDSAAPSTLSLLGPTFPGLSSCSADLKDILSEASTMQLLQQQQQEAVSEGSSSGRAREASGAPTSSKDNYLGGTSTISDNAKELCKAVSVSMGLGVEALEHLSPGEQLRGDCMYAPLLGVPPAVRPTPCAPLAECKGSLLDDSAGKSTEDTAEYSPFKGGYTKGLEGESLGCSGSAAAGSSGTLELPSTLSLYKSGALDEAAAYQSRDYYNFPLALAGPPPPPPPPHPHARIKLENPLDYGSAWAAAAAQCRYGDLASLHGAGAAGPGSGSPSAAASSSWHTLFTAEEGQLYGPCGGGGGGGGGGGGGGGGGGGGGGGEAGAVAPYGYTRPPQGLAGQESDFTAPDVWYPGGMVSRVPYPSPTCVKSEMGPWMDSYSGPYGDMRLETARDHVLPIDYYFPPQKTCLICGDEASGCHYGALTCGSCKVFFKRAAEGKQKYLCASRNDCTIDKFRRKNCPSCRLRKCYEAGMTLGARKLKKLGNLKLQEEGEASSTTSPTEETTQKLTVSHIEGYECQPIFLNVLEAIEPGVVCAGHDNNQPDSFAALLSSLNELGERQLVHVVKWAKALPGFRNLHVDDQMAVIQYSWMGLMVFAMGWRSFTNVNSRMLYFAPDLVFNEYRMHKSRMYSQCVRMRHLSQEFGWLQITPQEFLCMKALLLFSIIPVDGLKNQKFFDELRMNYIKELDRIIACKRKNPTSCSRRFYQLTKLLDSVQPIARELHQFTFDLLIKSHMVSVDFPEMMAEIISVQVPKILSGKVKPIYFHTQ
In short: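 Reporter cells cultured without CO2 receive test chemicals, then 0.5 nM R1881 final; after 16 hr at 37C, ONE-Glo is added and light output recorded.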

[8] = qHTS assay to identify small molecule HDAC inhibitors (AID 1259364); also: potency is read from the fitted curve at half-maximal effect;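 also: wild-type HCT-116 cells with endogenous class I/II HDAC activity; nearly all actives have a fitted effect of over 45% in size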
In short: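 Read-out: luminescence of HDAC-Glo I/II reagent, 30 min RT, reflecting class I/II deacetylase activity in whole HCT-116 cells pre-exposed 2 h to DMSO-dissolved compounds.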

[9] = qHTS assay to identify small molecule HDAC inhibitors - cell viability counter screen (AID 1259365); also: nearly all actives have a fitted effect of over 50% in size; also: potency is read from the fitted curve at half-maximal effect
In short: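 Following a 2hr exposure of overnight-plated wild-type HCT-116 cells to DMSO-delivered compounds, CellTiter-Glo was added and luminescence recorded after 30min at room temperature.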

[10] = qHTS assay to identify small molecule agonists of the sonic hedgehog signaling (Shh) pathway (AID 1259368; calls by dose curve;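 also: NIH/3T3-derived 3T3Gli1-Luc cells carrying a stable Gli1-driven firefly luciferase reporter; series mostly up to about 92 µM; nearly all actives have a fitted effect of over 15% in size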)
In short: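 A Gli1 transcriptional response element controlled firefly luciferase in 3T3Gli1-Luc cells. Compounds and a positive control were added 4 hr after plating, and cells were incubated a further 24 hr at 37 C before luminescence detection.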

[11] = A CellTox Green Cytotoxicity Assay to monitor cytotoxicity in HepG2 cells - 32 hour (AID 1224883); also: nearly all actives have a fitted effect of over 50% in size; also: potency is read from the fitted curve at half-maximal effect
In short: as §2

[12] = A CellTox Green Cytotoxicity Assay to monitor cytotoxicity in HEK293 cells - 16 hour (AID 1224888); also: nearly all actives have a fitted effect of over 35% in size; also: potency is read from the fitted curve at half-maximal effect
In short: as §1

[13] = qHTS RealTime-Glo MT Cell Viability Assay in HepG2 cells - 0 hour (AID 1224889); also: nearly all actives have a fitted effect of over 50% in size
In short: as §3

[14] = target: Estrogen receptor (Homo sapiens) (UniProt P03372); test: qHTS assay to identify small molecule antagonists of the estrogen receptor alpha (ER-alpha) signaling pathway using the BG1 cell line in the presence of 0.1 nM 17-beta-estradiol (AID 1259244); also: nearly all actives have a fitted effect of over 50% in size; also: potency is read from the fitted curve at half-maximal effect
Estrogen receptor (Homo sapiens), sequence (P03372 whole entry, looked up): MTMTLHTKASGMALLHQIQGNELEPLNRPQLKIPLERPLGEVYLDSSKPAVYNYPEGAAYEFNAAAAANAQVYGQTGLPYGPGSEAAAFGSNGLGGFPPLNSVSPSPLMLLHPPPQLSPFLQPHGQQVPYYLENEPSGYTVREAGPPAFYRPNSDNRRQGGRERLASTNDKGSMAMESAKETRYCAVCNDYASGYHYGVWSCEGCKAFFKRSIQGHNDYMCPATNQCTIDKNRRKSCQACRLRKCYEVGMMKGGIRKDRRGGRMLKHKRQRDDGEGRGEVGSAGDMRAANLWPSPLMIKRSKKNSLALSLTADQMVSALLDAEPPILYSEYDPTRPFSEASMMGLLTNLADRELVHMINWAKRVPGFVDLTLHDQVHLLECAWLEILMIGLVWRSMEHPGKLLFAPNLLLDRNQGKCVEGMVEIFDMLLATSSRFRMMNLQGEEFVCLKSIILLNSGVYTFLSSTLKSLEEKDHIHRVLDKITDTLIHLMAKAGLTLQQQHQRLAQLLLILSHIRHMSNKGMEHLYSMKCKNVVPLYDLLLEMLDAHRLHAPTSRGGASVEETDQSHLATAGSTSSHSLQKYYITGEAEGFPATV
In short: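 Estradiol at 0.1 nM (final) stimulates the endogenous ER-alpha of VM7Luc4E2 cells carrying an ERE-driven luciferase; compounds are co-incubated 22 h at 37C and luciferase output quantified by luminescence.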

[15] = qHTS assay to identify small molecule agonists of the sonic hedgehog signaling (Shh) pathway - cell viability counter screen (AID 1259366); also: nearly all actives have a fitted effect of over 50% in size; also: potency is read from the fitted curve at half-maximal effect
In short: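 After a 4hr attachment at 37C, NIH/3T3 cells bearing an integrated Gli1-driven luciferase reporter were dosed with compounds. Treatment lasted 24hr, with the final hour including CellTiter-Fluor for a fluorescence viability measurement.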

[16] = qHTS assay to identify small molecule antagonists of the sonic hedgehog signaling (Shh) pathway - cell viability counter screen (AID 1259367); also: nearly all actives have a fitted effect of over 55% in size; also: potency is read from the fitted curve at half-maximal effect
In short: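 After a 4 hr settling period, 3T3 Gli1-Luc cells were treated with DMSO-dissolved chemicals and conditioned medium, kept 24 hr at 37C in 5% CO2, and assayed for viability by CellTiter-Fluor fluorescence following 1 hr reagent incubation.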

[17] = A CellTox Green Cytotoxicity Assay to monitor cytotoxicity in HEK293 cells - 8 hour (AID 1224884); also: nearly all actives have a fitted effect of over 35% in size; also: potency is read from the fitted curve at half-maximal effect
In short: as §1

[18] = qHTS RealTime-Glo MT Cell Viability Assay in HEK293 cells - 24 hour (AID 1224886); also: nearly all actives have a fitted effect of over 50% in size; also: potency is read from the fitted curve at half-maximal effect
In short: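 Luminescence generated by NanoLuc from substrate produced by living HEK293 cells served as the viability signal. Each value reflects the reading at its stated time point during continuous 40 h compound exposure at 37 C.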

[19] = qHTS assay to identify small molecule antagonists of the androgen receptor (AR) signaling pathway using the MDA cell line in the presence of 0.5 nM R1881 - cell viability counter screen (AID 1259242); also: nearly all actives have a fitted effect of over 45% in size; also: potency is read from the fitted curve at half-maximal effect
In short: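 Viability of MDA-kb2 cells was multiplexed with the luciferase AR readout; after 16 hr with compounds and R1881 at 0.5 nM final, CellTiter-Fluor fluorescence was recorded.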

[20] = qHTS assay to identify small molecule phospholipidosis (PLD) inducers (AID 1259344; active = well fitted curve in the direction sought with a large enough effect; an effect the other way counts as inactive or inconclusive)
In short: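 HepG2 cells grown on collagen I take up LipidTOX Red while exposed to compound for 24 h; after fixation they are imaged at 20x and pit metrics are extracted.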
% is scaled to controls: 0 for no effect and ±100 for the full control effect.

COc1cc(-c2nc(NC(=O)c3cc4cc(C)cc(C)c4n3CC(=O)O)sc2CCC2CCCCC2)c(OC)cc1Cl
active: Potency [2] 44.9 µM | Potency [3] 35.7 µM | Potency [5] 40 µM | Potency [7] 56 µM | Potency [9] 25 µM
inactive: Potency [1] | Potency [4] | Potency [6] | Potency [8] | Potency [10]

O=C(c1ccc(O)cc1O)c1ccc(O)cc1O
active: Potency [7] 3.07 µM and 3.06 µM
inactive: Potency [1] | Potency [2] | Potency [11] | Potency [4] | Potency [12] | Potency [13] | Potency [5] | Potency [6] | Potency [14] | Potency [9] | Potency [15] | Potency [10]

O=c1cccccc1O
active: Potency [16] 62.3 µM
inactive: Potency [1] | Potency [2] | Potency [11] | Potency [4] | Potency [12] | Potency [13] | Potency [5] | Potency [6] | Potency [8] | Potency [9] | Potency [10]

Nc1cc(C(F)(F)F)ccc1S
inactive: Potency [2] | Potency [11] | Potency [17] | Potency [3] | Potency [18] | Potency [4] | Potency [12] | Potency [13] | Potency [5] | Potency [6] | Potency [19] | Potency [7] | Potency [14] | Potency [8] | Potency [9] | Potency [10]

Oc1ccc2cc(SSc3ccc4cc(O)ccc4c3)ccc2c1
active: Potency [1] 43.7 µM and 19.5 µM | Potency [4] 39 µM | Potency [16] 61.2 µM and 48.6 µM
inactive: Potency [2] | Potency [11] | Potency [13] | Potency [5] | Potency [6] | Potency [19] | Potency [8] | Potency [9] | Potency [10]

Oc1ccc(N=Nc2ccccc2)cc1
inactive: Potency [2] | Potency [3] | Potency [13] | Potency [5] | Potency [6] | Potency [14] | Potency [9] | Potency [10]
active: Potency [1] 44.2 µM | Potency [18] 17.6 µM | Potency [4] 19.8 µM | Potency [7] 31 µM | Potency [8] 2.77 µM | Potency [15] 27.7 µM

CC(C)(C)NC(=O)[C@@H]1C[C@@H]2CCCC[C@@H]2CN1C[C@@H](O)[C@H](Cc1ccccc1)NC(=O)[C@H](CC(N)=O)NC(=O)c1ccc2ccccc2n1
inactive: Potency [2] | Potency [17] | Potency [12] | Potency [13] | Potency [5] | Potency [20] | Potency [8] | Potency [9] | Potency [10]
active: Potency [11] 55.7 µM | Potency [3] 55.7 µM | Potency [18] 19.7 µM | Potency [4] 19.7 µM | Potency [6] 27.7 µM | Potency [19] 61.9 µM | Potency [15] 9.82 µM | Potency [16] 13.9 µM

CC(=O)S[C@@H]1CC2=CC(=O)CC[C@]2(C)[C@H]2CC[C@@]3(C)[C@@H](CC[C@@]34CCC(=O)O4)[C@H]12
active: Potency [11] 54.9 µM
inactive: Potency [1] | Potency [2] | Potency [12] | Potency [13] | Potency [5] | Potency [6] | Potency [19] | PLD induction [20] 5.04% [at 1.53 µM] | Potency [8] | Potency [9] | Potency [16] | Potency [10]

C[C@H](CCC(=O)O)[C@H]1CC[C@H]2[C@@H]3CC[C@@H]4C[C@H](O)CC[C@]4(C)[C@H]3CC[C@]12C
inactive: Potency [1] | Potency [2] | Potency [18] | Potency [4] | Potency [12] | Potency [13] | Potency [5] | Potency [6] | Potency [19] | Potency [8] | Potency [9] | Potency [15] | Potency [16] | Potency [10]

CC(=O)SC[C@@H](Cc1ccccc1)C(=O)NCC(=O)OCc1ccccc1
inactive: Potency [2] | Potency [11] | Potency [17] | Potency [3] | Potency [18] | Potency [4] | Potency [12] | Potency [13] | Potency [5] | Potency [6] | Potency [19] | Potency [20] | Potency [8] | Potency [9] | Potency [15] | Potency [16] | Potency [10]

CCC1=C[C@@H]2CN(C1)Cc1c([nH]c3ccccc13)[C@@](C(=O)OC)(c1cc3c(cc1OC)N(C)[C@H]1[C@@](O)(C(=O)OC)[C@H](OC(C)=O)[C@]4(CC)C=CCN5CC[C@]31[C@@H]54)C2
inactive: Potency [1] | Potency [2] | Potency [11] | Potency [12] | Potency [13] | Potency [5] | Potency [20] | Potency [9] | Potency [10]
active: Potency [14] 21.1 µM | Potency [15] 11.9 µM

CCCCCCCCOc1ccccc1C(=O)Nc1ccc(C(=O)OCC[N+](C)(CC)CC)cc1
inactive: Potency [4] | Potency [13] | Potency [6] | Potency [19] | Potency [14] | Potency [20] | Potency [8] | Potency [9] | Potency [15] | Potency [16] | Potency [10]
active: Potency [1] 23.9 µM | Potency [11] 23.9 µM | Potency [17] 23.9 µM | Potency [12] 23.9 µM | Potency [5] 26.8 µM

O=c1[nH]sc2cc(Cl)ccc12
active: Potency [7] 0.001 µM
inactive: Potency [1] | Potency [2] | Potency [17] | Potency [4] | Potency [12] | Potency [13] | Potency [6] | Potency [19] | Potency [8] | Potency [9] | Potency [16]

CCCCN1CCCC[C@H]1C(=O)Nc1c(C)cccc1C
inactive: Potency [2] | Potency [11] | Potency [17] | Potency [3] | Potency [18] | Potency [4] | Potency [12] | Potency [13] | Potency [5] | Potency [6] | Potency [19] | Potency [7] | Potency [14] | Potency [20] | Potency [8] | Potency [9] | Potency [15] | Potency [16] | Potency [10]
